Results from PubChem BioAssay (NCI).
About 83,000 compounds went through this panel and 20% of them were active in at least one assay; those are over-represented in the sample as a whole.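 Percent growth is the endpoint: 0 to 100 indicates growth inhibition (40 means 60% inhibition), 0 means no net growth, and negative values indicate cell death.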 Activity calls are given as the source filed them. The calls were made as follows: active = growth percent below 10; inactive = the rest.

Assays:
Assay in all cases: NCI-60 one-dose screen, 48 h (100 = growth as untreated, 0 = no growth, -100 = all killed)
Conditions in all cases: 10 µM
[1] = tested on: RPMI-8226 leukemia
[2] = tested on: OVCAR-8 ovarian
[3] = tested on: OVCAR-5 ovarian
[4] = tested on: OVCAR-4 ovarian
[5] = tested on: SK-OV-3 ovarian
[6] = tested on: IGROV1 ovarian
[7] = tested on: OVCAR-3 ovarian
[8] = tested on: HS 578T breast
[9] = tested on: NCI/ADR-RES ovarian
[10] = tested on: T-47D breast
[11] = tested on: BT-549 breast
[12] = tested on: MDA-MB-435 melanoma
[13] = tested on: SW-620 colon
[14] = tested on: MCF7 breast
[15] = tested on: HCT-116 colon
[16] = tested on: HCC-2998 colon
[17] = tested on: KM12 colon

Measured: growth

COc1ccc2c(c1)O/C(=C\c1ccc([N+](=O)[O-])o1)C2=O
inactive: [3] 12.4% | [5] 67.6% | [8] 21.4% | [9] 16%
active: [1] -10.7% | [2] -8.18% | [4] -1.31% | [6] -14.2% | [7] -8.36% | [10] -0.109% | [11] -50% | [12] -72.5% | [13] -53.8% | [14] 2.06% | [15] -39% | [16] -26.8% | [17] -11.5%

CCN(CC)CCOc1nc2cc(OC)c(OC)cc2c2c1-c1ccc(OC)cc1C2=O
inactive: [1] 49.2% | [2] 52.9% | [3] 111% | [4] 61.5% | [5] 77.3% | [6] 60.4% | [7] 80% | [8] 89.6% | [9] 64.4% | [10] 107% | [11] 81.3% | [12] 86.2% | [13] 45.4% | [14] 35% | [15] 47.4% | [16] 82.6% | [17] 64.7%

COc1ccc2c(c1)/C(=C\c1c[nH]c3ccc(OC)cc13)C(=O)N2
active: [12] -11.5%
inactive: [1] 36.7% | [2] 59.7% | [3] 64.8% | [4] 57.6% | [5] 52.8% | [6] 41.7% | [7] 52.6% | [8] 46.9% | [9] 28.1% | [10] 49.7% | [11] 57.7% | [13] 15.1% | [14] 29.6% | [15] 30.1% | [16] 49.4% | [17] 10.1%

CC(=O)n1c(-c2ccc(Cl)c(Cl)c2)cn(-c2ccc(Cl)cc2)c1=O
inactive: [2] 20.8% | [3] 42.4% | [5] 19.1% | [9] 11.8% | [12] 32% | [13] 38.7% | [14] 21.9% | [15] 17.8% | [16] 21.6% | [17] 49.8%
active: [1] -10.9% | [4] 5.33% | [6] 4.07% | [7] 3.73% | [8] -15.5% | [10] -47.1% | [11] 0.373%

CC(=O)N(C)c1ccc(Nc2ccc(Nc3ccc(N(C)C(C)=O)cc3)c3c2C(=O)c2ccccc2C3=O)cc1
inactive: [1] 53.5% | [2] 71.2% | [3] 97.1% | [4] 63.7% | [5] 78.2% | [6] 32.6% | [7] 78.7% | [8] 58.3% | [9] 86% | [10] 54.7% | [11] 84.4% | [12] 101% | [13] 84.1% | [14] 52% | [15] 73.5% | [16] 89.6% | [17] 71.1%

COc1ccc(Oc2nc(NC3CCCC3)nc(Sc3ccc(OC)cc3)n2)cc1
inactive: [1] 63.7% | [2] 65.4% | [3] 91.1% | [4] 74.3% | [5] 82.8% | [6] 64.9% | [7] 77.1% | [8] 83.8% | [9] 66.2% | [10] 55.9% | [11] 91.9% | [12] 89% | [13] 87.9% | [14] 69.3% | [15] 45.1% | [16] 98.8% | [17] 83.9%

O=C1Nc2ccccc2C1=NC1CCCCC1
inactive: [1] 103% | [2] 98.1% | [3] 106% | [4] 96.3% | [5] 95.4% | [6] 88.5% | [7] 103% | [8] 116% | [9] 103% | [10] 83.1% | [11] 96.1% | [12] 106% | [13] 105% | [14] 98% | [15] 105% | [16] 107% | [17] 95.9%

CSc1nc(=O)n(Cc2ccc(Cl)cc2)c(=O)[nH]1
inactive: [1] 103% | [2] 98.8% | [3] 102% | [4] 110% | [5] 99.7% | [6] 132% | [7] 114% | [8] 105% | [9] 105% | [10] 90.1% | [11] 98% | [12] 114% | [13] 110% | [14] 99.3% | [15] 103% | [16] 103% | [17] 108%

O=C(c1cccs1)c1ccccc1Cc1ccccc1
inactive: [1] 100% | [2] 99% | [3] 124% | [4] 96.9% | [5] 101% | [6] 99.2% | [7] 110% | [8] 106% | [9] 103% | [10] 95% | [11] 106% | [12] 103% | [13] 104% | [14] 102% | [15] 113% | [16] 114% | [17] 104%

c1ccc(C(NC2CC3CCC2C3)c2ccccc2)cc1 (stereo unspecified)
inactive: [1] 96.2% | [2] 105% | [3] 101% | [4] 108% | [5] 95.9% | [6] 109% | [7] 114% | [8] 111% | [9] 103% | [10] 99.9% | [11] 78.4% | [12] 91.6% | [13] 106% | [14] 98.4% | [15] 89.9% | [16] 102% | [17] 95%

CC(=O)C1CCC2C3CC(F)C4=CC(=O)CCC4(C)C3C(O)CC12C (stereo unspecified)
inactive: [1] 83.4% | [2] 94.2% | [3] 105% | [4] 98.6% | [5] 83.9% | [6] 97.2% | [7] 114% | [8] 122% | [9] 94.9% | [10] 119% | [11] 91.2% | [12] 102% | [13] 109% | [14] 94.5% | [15] 89.9% | [16] 105% | [17] 111%

CCCCCCN1C(=O)C2=C(c3ccc(Cl)cc3)Nc3c(c(C)nn3-c3ccccc3)C2c2ccccc21 (stereo unspecified)
inactive: [1] 81.2% | [2] 92.5% | [3] 100% | [4] 90.5% | [5] 95.9% | [6] 100% | [7] 92.7% | [8] 118% | [9] 97.8% | [10] 84.5% | [11] 102% | [12] 89.8% | [13] 111% | [14] 77.8% | [15] 87.9% | [16] 92.1% | [17] 107%

O=C1Nc2ccc(Cl)cc2/C1=C\c1c(-c2ccc(Cl)cc2)nc2sc(C3CC3)nn12
active: [4] 9.28% | [8] 7.42%
inactive: [1] 69.5% | [2] 26.5% | [3] 77.8% | [5] 39.2% | [6] 71.5% | [7] 63.9% | [9] 45% | [10] 50.7% | [11] 65.3% | [12] 77% | [13] 80.8% | [14] 60.7% | [15] 41.4% | [16] 83.7% | [17] 82.7%

O=C(Nc1cccc(-n2cc(-c3ccncc3)c(-c3cc(O)cc(Cl)c3)n2)c1)c1ccc(N2CCOCC2)c(C(F)(F)F)c1
active: [1] -3.77% | [13] -26.2% | [16] -3.65% | [17] 9.89%
inactive: [2] 22.7% | [3] 81.4% | [4] 77.1% | [5] 50.7% | [6] 44.3% | [7] 36.4% | [8] 17.9% | [9] 35% | [10] 29.3% | [11] 52.2% | [12] 23% | [14] 29.7% | [15] 12.7%

CCN(CC)CCOc1nc2ccc(OC)cc2c2c1-c1ccc(OC)cc1C2=O
active: [1] -24.5% | [2] -60.1% | [4] -6.86% | [6] -48.8% | [7] -94.2% | [9] 0.706% | [12] -22.7% | [13] -59.4% | [14] -58.6% | [15] -98.3% | [17] -82%
inactive: [3] 49.3% | [5] 30.9% | [8] 10.3% | [10] 68.7% | [11] 65.1% | [16] 38.6%

CS(=O)(=O)Nc1ccc(Nc2c3ccccc3nc3cc([N+](=O)[O-])ccc23)cc1
active: [1] 0.427% | [7] -1.65% | [10] -11% | [13] 7.02% | [14] 2.38% | [15] 4.91% | [17] -35.7%
inactive: [2] 16.6% | [3] 67.7% | [4] 46.8% | [5] 53.3% | [6] 10.5% | [8] 60.3% | [9] 87% | [11] 32.5% | [12] 39.7% | [16] 32.3%

COc1ccc(C2=NN(C(=O)c3ccc(S(C)(=O)=O)cc3)C(c3ccc(OC)c(OC)c3)C2)c(OC)c1 (stereo unspecified)
inactive: [1] 110% | [2] 108% | [3] 107% | [4] 106% | [5] 84.2% | [6] 106% | [7] 99.9% | [8] 101% | [9] 107% | [10] 74.8% | [11] 91.6% | [12] 108% | [13] 105% | [14] 98.7% | [15] 82.7% | [16] 102% | [17] 100%

CCN(CC)CCC(CNc1c(C)cnc2cc(Cl)ccc12)c1ccc(Cl)cc1 (stereo unspecified)
inactive: [1] 44% | [2] 61.8% | [3] 54.6% | [4] 56.6% | [5] 81.7% | [6] 46.4% | [7] 70.8% | [8] 70.1% | [9] 59% | [10] 59.6% | [11] 67.7% | [13] 51.2% | [14] 39.7% | [15] 23% | [16] 26.7% | [17] 79.8%
active: [12] -7.89%
